Among the test systems are SK-MEL-2 melanoma; EKVX NSCLC; SN12C renal; UO-31 renal; TK-10 renal; ACHN renal; A498 renal; CCRF-CEM leukemia; MOLT-4 leukemia; SR leukemia; RPMI-8226 leukemia; OVCAR-8 ovarian; OVCAR-5 ovarian; OVCAR-4 ovarian; SK-OV-3 ovarian; IGROV1 ovarian; OVCAR-3 ovarian; HS 578T breast; NCI/ADR-RES ovarian.
Common to all, as to assay: NCI-60 one-dose screen, 48 h (100 = growth as untreated, 0 = no growth, -100 = all killed)
What all share (settings): 10 µM unless noted

Each structure is given as a SMILES string. The panel holds about 83,000 compounds, 20% with a hit somewhere; the sample as a whole holds those more often.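 Plates (96-well) were seeded with cells, treated with compound at one concentration, and incubated for 48 hours before percent growth was determined.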 A number with no mark means an inactive call. Activity calls are given as the source filed them. How the source made its calls: active means growth percent below 10; inactive means the rest.

For `Clc1ccc2c(NCCNc3nc(N4CCCCC4)nc4ccccc34)ccnc2c1`, the growth in the experiment on SK-MEL-2 melanoma is -61.8% (active); with EKVX NSCLC, 32.9%; with SN12C renal it was -2.91% (active); in the experiment with UO-31 renal, -97.6% (active); with TK-10 renal it was -32.5% (active); with ACHN renal, -72.8% (active). The growth in the experiment on A498 renal is 75.8%; in the experiment with CCRF-CEM leukemia, 0.574% (active); in the experiment on MOLT-4 leukemia it was 7.69% (active); in the experiment on SR leukemia, -29.5% (active); in the experiment on RPMI-8226 leukemia, -41.6% (active); with OVCAR-8 ovarian, -30.5% (active). Also, the growth in the experiment on OVCAR-5 ovarian was 25.4%; with OVCAR-4 ovarian, 34.2%; in the experiment on SK-OV-3 ovarian it was -2.73% (active); with IGROV1 ovarian, 30.4%; with OVCAR-3 ovarian, -64.7% (active); in the experiment with HS 578T breast, 37.9%. Besides, the growth in the experiment with NCI/ADR-RES ovarian is 25.4%.

Take `FC(F)(F)Oc1ccc2nc3nc4ccc[nH]c4cc3c2c1`: the growth in the experiment with SK-MEL-2 melanoma is 98%; with EKVX NSCLC, 62.8%; in the experiment with SN12C renal, 87.5%; in the experiment on UO-31 renal it was 61.8%; in the experiment on TK-10 renal, 64.7%; in the experiment on ACHN renal it was 56.4%. In addition, the growth in the experiment on A498 renal is 98.1%; in the experiment on CCRF-CEM leukemia, 75.7%; in the experiment with MOLT-4 leukemia, 68.9%; in the experiment on SR leukemia, 43.9%; with RPMI-8226 leukemia, 71.7%; with OVCAR-8 ovarian, 69.9%. Also, the growth with OVCAR-5 ovarian is 115%; in the experiment on SK-OV-3 ovarian it was 63.8%; in the experiment on IGROV1 ovarian it was 74.6%; with OVCAR-3 ovarian, 98.2%; in the experiment with HS 578T breast it was 56.7%; in the experiment with NCI/ADR-RES ovarian it was 85.8%.

On to `CCCCCCN(CCCCCC)CCC(O)c1ccc2ccccc2c1` (stereo unspecified), for which the growth was 86.1% in the experiment on SK-MEL-2 melanoma; 71% in the experiment with EKVX NSCLC; 58.6% with SN12C renal; 38.4% in the experiment on UO-31 renal; 72% in the experiment with TK-10 renal; 68.7% in the experiment with ACHN renal. Also, the growth is 48.3% with A498 renal; 41.8% in the experiment with CCRF-CEM leukemia; 45.7% with MOLT-4 leukemia; 0.428% (active) with SR leukemia; 7.65% (active) with RPMI-8226 leukemia; 73.4% with OVCAR-8 ovarian. Besides, the growth in the experiment with OVCAR-5 ovarian was 69.5%; in the experiment on OVCAR-4 ovarian, 45.7%; in the experiment with SK-OV-3 ovarian, 83.5%; in the experiment with IGROV1 ovarian, 59.6%; in the experiment on OVCAR-3 ovarian, 69.7%; in the experiment on HS 578T breast it was 69.1%. For the same compound, the growth in the experiment with NCI/ADR-RES ovarian is 58%.

With `Clc1ccc2c(NCCCCNc3nc(N4CCOCC4)nc4ccccc34)ccnc2c1`, the growth with SK-MEL-2 melanoma was 103%; in the experiment with EKVX NSCLC it was 45.2%; in the experiment on SN12C renal, -8.57% (active); in the experiment on UO-31 renal, -89.7% (active); in the experiment on TK-10 renal, -63.1% (active); with ACHN renal, -67.5% (active). The growth was 90.4% with A498 renal; -21.7% (active) in the experiment with CCRF-CEM leukemia; 17.6% in the experiment with MOLT-4 leukemia; -18.9% (active) with SR leukemia; -32.2% (active) in the experiment with RPMI-8226 leukemia; 9.88% (active) with OVCAR-8 ovarian. The growth was 64.8% in the experiment on OVCAR-5 ovarian; -13.1% (active) in the experiment on OVCAR-4 ovarian; 64.5% in the experiment on SK-OV-3 ovarian; 44.9% in the experiment with IGROV1 ovarian; -71.2% (active) in the experiment on OVCAR-3 ovarian; 91.8% in the experiment with HS 578T breast. The growth in the experiment on NCI/ADR-RES ovarian was 55.6%.

Regarding `COc1cc2c(cc1OC)C(Sc1ccc(SC)cc1)c1c(nc(N)c(C#N)c1N)O2` (stereo unspecified), the growth in the experiment with SK-MEL-2 melanoma was -63.7% (active); with EKVX NSCLC, -45.6% (active); in the experiment on SN12C renal it was -88% (active); in the experiment with UO-31 renal, -99.7% (active); with TK-10 renal, -95.7% (active); with ACHN renal, -86.4% (active). The growth is -6.98% (active) in the experiment on A498 renal; -32.7% (active) in the experiment with CCRF-CEM leukemia; -26.3% (active) in the experiment with MOLT-4 leukemia; -37.4% (active) with SR leukemia; -37.9% (active) in the experiment on RPMI-8226 leukemia; -90.6% (active) in the experiment on OVCAR-8 ovarian. For the same compound, the growth in the experiment with OVCAR-5 ovarian was -63.1% (active); in the experiment on OVCAR-4 ovarian, -94.8% (active); in the experiment on SK-OV-3 ovarian, -85.1% (active); in the experiment on IGROV1 ovarian it was -68.9% (active); in the experiment on OVCAR-3 ovarian, -88.7% (active); in the experiment with HS 578T breast it was 4.87% (active). The growth with NCI/ADR-RES ovarian was -23.2% (active).

Regarding `CN(C)c1ccc(NC(=O)c2ccc(/C=C/C(=O)c3ncc[nH]3)cc2)cc1`, the growth in the experiment with SK-MEL-2 melanoma was 92%; with EKVX NSCLC, 73%; in the experiment on SN12C renal, 44.9%; in the experiment on UO-31 renal, 37.9%; in the experiment with TK-10 renal it was 74%; in the experiment with ACHN renal, 71.4%. Further, the growth in the experiment with A498 renal is 94.1%; in the experiment with CCRF-CEM leukemia it was 4.98% (active); with MOLT-4 leukemia, 27.1%; with SR leukemia, 5.75% (active); in the experiment on RPMI-8226 leukemia, -4.78% (active); in the experiment with OVCAR-8 ovarian it was 26.6%. Further, the growth in the experiment on OVCAR-5 ovarian is 95.4%; in the experiment with OVCAR-4 ovarian, 75.7%; in the experiment on SK-OV-3 ovarian, 64.2%; with IGROV1 ovarian, 69.8%; in the experiment with OVCAR-3 ovarian, 25.7%; in the experiment with HS 578T breast, 88.1%. Further, in the experiment on NCI/ADR-RES ovarian, the growth is 64%.

As for `CN1C(=O)C2(SCC(C(=O)NCc3ccccc3)N2C(=O)C2CCCCC2)c2ccccc21` (stereo unspecified), the growth in the experiment with SK-MEL-2 melanoma is 81.8%; with EKVX NSCLC, 86.8%; in the experiment on SN12C renal, 102%; in the experiment with UO-31 renal it was 64%; with TK-10 renal, 115%; with ACHN renal, 104%. Besides, the growth was 98.9% in the experiment on A498 renal; 102% in the experiment with CCRF-CEM leukemia; 78.7% with MOLT-4 leukemia; 83.3% with SR leukemia; 95% in the experiment on RPMI-8226 leukemia; 92% in the experiment with OVCAR-8 ovarian. Besides, the growth in the experiment with OVCAR-5 ovarian was 105%; in the experiment on OVCAR-4 ovarian, 88.1%; in the experiment with SK-OV-3 ovarian, 114%; in the experiment on IGROV1 ovarian it was 88%; with OVCAR-3 ovarian, 90.5%; in the experiment on HS 578T breast, 89.3%. In the experiment on NCI/ADR-RES ovarian, the growth was 94.2%.

Turning to `O=C(O)COc1ccc(Cl)cc1C1CCCCC1`, the growth in the experiment with SK-MEL-2 melanoma is 103%; in the experiment with EKVX NSCLC it was 117%; in the experiment with SN12C renal, 98.5%; in the experiment on UO-31 renal it was 87.6%; in the experiment on TK-10 renal, 101%; in the experiment with ACHN renal it was 107%. In addition, the growth with A498 renal was 90.2%; in the experiment on CCRF-CEM leukemia it was 92.1%; in the experiment with MOLT-4 leukemia, 87.9%; in the experiment on SR leukemia, 95.4%; in the experiment on RPMI-8226 leukemia it was 102%; with OVCAR-8 ovarian, 103%. For the same compound, the growth in the experiment with OVCAR-5 ovarian is 107%; in the experiment with OVCAR-4 ovarian it was 109%; in the experiment with SK-OV-3 ovarian it was 107%; in the experiment on IGROV1 ovarian it was 117%; with OVCAR-3 ovarian, 115%; in the experiment with HS 578T breast, 105%. Further, the growth with NCI/ADR-RES ovarian was 104%.

As to `CN(C)c1ccc(N=Nc2ccc(Br)cn2)c(O)c1`, the growth with SK-MEL-2 melanoma is 18.8%; in the experiment with EKVX NSCLC, 14.3%; with SN12C renal it was 12.3%; with UO-31 renal, 3.75% (active); with TK-10 renal it was 33.9%; in the experiment with ACHN renal, 7.81% (active). For the same compound, the growth was 53.9% in the experiment on A498 renal; -0.72% (active) with CCRF-CEM leukemia; 1.73% (active) in the experiment with MOLT-4 leukemia; 3.15% (active) in the experiment with SR leukemia; 11.9% with RPMI-8226 leukemia; 15.5% in the experiment on OVCAR-8 ovarian. For the same compound, the growth in the experiment on OVCAR-5 ovarian is 59.6%; in the experiment with OVCAR-4 ovarian it was 1.05% (active); in the experiment on SK-OV-3 ovarian, 25.9%; in the experiment with IGROV1 ovarian, 16%; in the experiment on OVCAR-3 ovarian, 14.8%; in the experiment with HS 578T breast it was 64%. Further, the growth with NCI/ADR-RES ovarian is 12.8%.

In the case of `Clc1ccc2nc3nc4ccc[nH]c4cc3c2c1`, the growth is 88.5% in the experiment on SK-MEL-2 melanoma; 68.2% in the experiment with EKVX NSCLC; 90.8% in the experiment with SN12C renal; 78.4% with UO-31 renal; 43.1% with TK-10 renal; 85.9% in the experiment on ACHN renal. In addition, the growth in the experiment with A498 renal was 109%; in the experiment with CCRF-CEM leukemia, 71.4%; with MOLT-4 leukemia, 80.5%; in the experiment on SR leukemia it was 39.6%; in the experiment with RPMI-8226 leukemia, 65.5%; in the experiment on OVCAR-8 ovarian it was 87.4%. The growth in the experiment with OVCAR-5 ovarian was 127%; in the experiment on OVCAR-4 ovarian, 49.2%; in the experiment with SK-OV-3 ovarian, 98.1%; in the experiment with IGROV1 ovarian, 52.9%; in the experiment on OVCAR-3 ovarian, 83.1%; in the experiment on HS 578T breast it was 92.2%. In the experiment on NCI/ADR-RES ovarian, the growth was 88.3%.

On to `CCCCC(=O)OCC1OC(n2cnc3c(=S)nc[nH]c32)C(OC(=O)CCCC)C1OC(=O)CCCC` (stereo unspecified), for which the growth in the experiment with SK-MEL-2 melanoma was 46.2%; in the experiment with EKVX NSCLC it was 31.3%; in the experiment on SN12C renal it was 27.4%; in the experiment on UO-31 renal it was 35%; with TK-10 renal, 14.9%; in the experiment with ACHN renal, 17.2%. For the same compound, the growth with A498 renal is 24.8%; in the experiment on CCRF-CEM leukemia, 28.4%; in the experiment with MOLT-4 leukemia, 15.3%; in the experiment with SR leukemia, 24.5%; with OVCAR-8 ovarian, -23.2% (active); with OVCAR-5 ovarian it was 32.3%. Also, the growth in the experiment with OVCAR-4 ovarian is 29.8%; in the experiment on SK-OV-3 ovarian, 19.3%; in the experiment on OVCAR-3 ovarian, 22%; in the experiment with HS 578T breast it was 38.1%; in the experiment with NCI/ADR-RES ovarian it was 19.6%.

The values above are taken from PubChem BioAssay (NCI).
